Test results published in PubChem BioAssay AID463173 (ICCB-Longwood Screening Facility, Harvard Medical School, 2010).
Screen size: about 52,000 compounds; about 4,300 (8.3%) were called active. The sample holds actives, similar compounds and a random draw of the others, so the mix is not that of the screen. Rule as the data show it: active = survival mostly below about 52% (no sharp cut-off); inactive = mostly above about 56%.

Each compound was assayed on DeltatarO mutant (assay: S. aureus survival, RN4220 and DeltatarO strains – OD600, teichoic acid synthesis inhibitors, primary screen (AID 463173)). Details: S. aureus RN4220 wild type/DeltatarO growth, OD600, 18 h, active compounds read low, screened at 18.75 µg/mL (by protocol).

SMILES	survival
Cc1nc2c(C(=O)NCc3ccccc3)cnn2c(C)c1Cc1ccc(F)cc1	83% (inactive)
Cc1ccc(OCCn2c(C3CC(=O)N(Cc4ccc(F)cc4)C3)nc3ccccc32)c(C)c1 (configuration not stated)	3% (active)
CSc1cccc(NS(=O)(=O)c2ccc3[nH]cc(C(=O)N4CCCC4)c(=O)c3c2)c1	91% (inactive)
COc1ccccc1N1CCN(c2ncc3c(n2)CCN(Cc2ccccc2F)C3)CC1	89% (inactive)
CC(C)Cc1nn2c(=O)cc(COC(=O)c3ccccc3NC(=O)C3CCCCC3)nc2s1	81% (inactive)
COC(=O)c1ccc(NC(=O)CC2C(=O)N(c3cccc(OC)c3)C(=O)N2Cc2ccco2)cc1 (configuration not stated)	70% (inactive)
CCOC(=O)c1c(C)sc(-c2c(-c3ccc4c(c3)OCCO4)[nH]c3c2c(=O)n(C)c(=O)n3C)c1O	128% (inactive)
COc1ccc(OC)c(NC(=O)CN(c2ccccc2OC)S(=O)(=O)c2ccc(C)cc2)c1	54% (inactive)
CCOC(=O)c1sc(NC(=O)C2c3ccccc3Oc3ccccc32)c(C#N)c1C	72% (inactive)
CCOC(=O)c1cc(NC(=O)c2ccc(F)cc2)c(=O)n2c1oc1ccc(Cl)cc12	127% (inactive)
CC(=O)NCC(c1ccc2c(c1)OCO2)N1CCN(c2ccccc2)CC1 (configuration not stated)	80% (inactive)
CC(C)c1ccc(CNC(=O)c2ccc(N3CCCC3)c(NC(=O)NCc3ccc(F)cc3)c2)cc1	47% (active)
CCOc1ccc(CCNC(=O)c2cc3sc(CC)cc3n2C)cc1OCC	55% (inactive)
Cc1c(C(=O)N(Cc2ccc(N(C)C)cc2)CC2CCCO2)oc2ccccc12 (configuration not stated)	61% (inactive)
COC(=O)c1ccccc1NC(=O)CSc1c2c(nc3ccc(Cl)cc13)CCCC2	86% (inactive)
Cc1ccc(CCNC(=O)c2sc3ncccc3c2-n2c(C)ccc2C)cc1	64% (inactive)
CCc1ccc(NC(=O)Cn2c(=O)n(-c3ccc(Cl)c(Cl)c3)c(=O)c3c(C)c(C)sc32)cc1	97% (inactive)
Cc1ccc2c(c1)c(=O)c1ccccc1n2CCCC(=O)Nc1ccc(Cl)c(Cl)c1	45% (active)
Cc1cc(F)ccc1NC(=O)Cn1cc(S(=O)(=O)NC(C)C)c(S(=O)(=O)NC(C)C)c1	90% (inactive)
CCc1ccccc1N1C(=O)N(Cc2ccc(C#N)cc2)c2ccccc2S1(=O)=O	120% (inactive)
COc1ccc(Cl)cc1NC(=O)Cn1c(=O)c(-c2ccccc2NC(C)=O)nc2ccccc21	103% (inactive)
CCOc1ccc(Cn2c(CNS(=O)(=O)c3ccc(CC)cc3)nc3cccnc32)cc1	95% (inactive)
COc1ccc(-n2c(=O)c3ccccc3n(Cc3ccccc3Cl)c2=O)cc1	110% (inactive)

SMILES	survival
COc1ccc(Nc2c3c(nc4ccc(NC(=O)/C=C/c5cccc(OC)c5OC)cc24)CCCC3)cc1OC	66% (inactive)
Cc1cccc(-n2ncc(C(=O)NCc3ccco3)c2C2CCN(C(=O)OC(C)(C)C)CC2)c1	81% (inactive)
COc1cc2c(C(=O)N3CCN(c4cc(Cl)ccc4C)CC3)cn(CC(C)C)c(=O)c2cc1OC	40% (active)
Cc1ccc(Cl)cc1N1CCN(C(=O)c2ccc3nc(N4CCC(C)CC4)sc3c2)CC1	29% (active)
CCN1C(=O)c2ccccc2S(=O)(=O)c2ccc(C(=O)NCc3ccc(F)cc3)cc21	59% (inactive)
CC(C)c1cccc(C(C)C)c1NC1=NS(=O)(=O)c2ccccc21	76% (inactive)
CCOC(=O)c1cc2c(=O)n3ccccc3nc2n(CC2CCCO2)c1=NC(=O)c1ccc(C)cc1 (configuration not stated)	101% (inactive)
Cc1cccc(N(CC(=O)Nc2cccc(Cl)c2C)S(C)(=O)=O)c1C	61% (inactive)
COc1cccc(-c2cc(C(=O)N3CCN(c4ccccc4OC)CC3)no2)c1	-4% (active)
Cc1ccccc1CNC(=O)c1ccc(Cn2c(SCc3ccccc3)nc3cccnc32)cc1	0% (active)
COc1ccc(-c2nc(C)c(CCNS(=O)(=O)c3cc(C)c(C)cc3C)s2)cc1	72% (inactive)
Cc1cc(C)c2oc(C(=O)Nc3c(C(=O)c4ccccc4)oc4ccccc34)cc(=O)c2c1	55% (inactive)
Cc1cccc(Cn2c(=O)n(Cc3ccc4c(c3)OCO4)c(=O)c3oc4ccccc4c32)c1	77% (inactive)
CCCN1C(=O)C(Cc2nc3ccccc3c(=O)n2-c2ccccc2)c2cc(C)ccc21 (configuration not stated)	68% (inactive)
CC(=O)Nc1cc(-c2ccc(Cl)cc2)[nH]n1	106% (inactive)
COC(=O)c1c(NC(=O)c2nc(SCc3ccc(C)cc3)ncc2Cl)sc2c1CCCC2	46% (active)
Cc1ccc(-c2nnc(Nc3cccc(O)c3)c3ccccc23)cc1S(=O)(=O)N1CCOCC1	78% (inactive)
CC(=O)Nc1nonc1-c1nnc(SCC(=O)Nc2ccccc2Cl)n1C	50% (inactive)
COC(=O)c1c(SC)nc2ccccc2c1OCc1ccc(C)cc1C	46% (active)
Cc1cc(C(=O)Nc2cccc(OC(C)C)c2)c(C)o1	105% (inactive)
O=C(Nc1ccc(O)c(-c2nc3ccccc3o2)c1)c1ccc(-c2cccc(Cl)c2)o1	49% (inactive)
Cc1cc(C)c2oc(C(=O)Nc3ccc(S(=O)(=O)N4CCCCCC4)cc3)cc(=O)c2c1	62% (inactive)
CCCCN(C)CCNC(=O)c1cc2c(=O)n(C)c3ccccc3c2n1C	90% (inactive)

SMILES	survival
Cc1ccccc1C1CC(=O)Nc2ccc3ccccc3c21 (configuration not stated)	93% (inactive)
COc1cc(OC)cc(C(=O)Nc2c(C(=O)Nc3ccc(F)cc3)oc3ccccc23)c1	62% (inactive)
CCc1ccc(S(=O)(=O)Nc2cc3c(cc2C)n(C)c(=O)c(=O)n3C)cc1	64% (inactive)
COc1ccccc1OCC(=O)Nc1ccc(S(=O)(=O)N2CCN(C)CC2)cc1	78% (inactive)
COc1cccc(CN2CCc3nc(N4CCN(C)CC4)ncc3C2)c1	84% (inactive)
CC(CNC(=O)c1ccc(Cn2c(=O)c3cccn3c3cccnc32)cc1)c1ccccc1 (configuration not stated)	41% (active)
CCOC(=O)c1c(NC(=O)C2c3ccccc3Oc3ccccc32)sc(C)c1CC	24% (active)
COc1ccc(CNS(=O)(=O)c2ccc(-c3cc(C(F)(F)F)on3)s2)cc1OC	118% (inactive)
Nc1nc(OC(C(F)(F)F)C(F)(F)F)nc(OC(C(F)(F)F)C(F)(F)F)n1	13% (active)
CC(C)(C)OC(=O)N1CCC(c2c(C(=O)NC3CCN(Cc4ccccc4)CC3)cnn2-c2ccc(F)cc2F)CC1	-2% (active)
Cc1ccc(-n2ccn(CC(=O)c3ccc(F)cc3)c(=O)c2=O)cc1C	69% (inactive)
CCOc1ccc(CCNC(=O)c2ccc(Cn3c(=O)c4cccn4c4cccnc43)cc2)cc1	93% (inactive)
CC(=O)C1=C(c2cccc([N+](=O)[O-])c2)N(C(C)=O)n2c(nnc2-c2ccc(C)cc2)S1	89% (inactive)
COc1ccc(CCN2C(=O)CN=C2Nc2ccc(F)cc2)cc1OC	78% (inactive)
Cc1ccc(-c2nc(C)c(CCNC(=O)C(=O)Nc3ccc(C)c(Cl)c3)s2)cc1	74% (inactive)
CC(=O)N1CCN(C2=NC(=O)C(=C3CCCCC3)S2)CC1	75% (inactive)
O=C(NC1CCCCC1)c1cc2c(Cl)nc3ccccc3c2s1	80% (inactive)
Cc1cc2ccccc2n1-c1ccc(C(=O)N2CCC(C(=O)NCc3ccc(Cl)cc3)CC2)s1	67% (inactive)
Cc1ccc(C(CC(=O)Nc2ccc(F)c(Cl)c2)N2Cc3ccccc3C2=O)cc1 (configuration not stated)	88% (inactive)
O=C1CCSc2ccc(S(=O)(=O)Nc3cccc(C(F)(F)F)c3)cc2N1	-2% (active)
CCc1ccc2occ(CC(=O)Nc3c(C(=O)c4ccccc4)oc4ccccc34)c2c1	95% (inactive)
Cc1ccc(CCNc2nc3ccccc3c3nc(-c4ccccc4)nn23)cc1	44% (active)
CCOc1ccc(CCNC(=O)c2cnc3c(-c4ccc(F)cc4)c(C)nn3c2C)cc1OCC	134% (inactive)

SMILES	survival
COc1ccc(CCNc2nc(SCc3cccc(F)c3)nc3ccccc23)cc1OC	85% (inactive)
Cc1ccc(CN2C(=O)CN(C3CCC(C)CC3)C(=O)C2c2ccc(F)cc2)cc1 (configuration not stated)	91% (inactive)
CCN(Cc1ccccc1)C(=O)c1cc2ccc3cccnc3c2[nH]1	49% (inactive)
Cc1ccc2c(c1)cc1c(=O)n(Cc3cccc(Cl)c3)nc(C)n12	89% (inactive)
CC1CCCCN1C(=O)CSc1nc(-c2ccccc2)no1 (configuration not stated)	83% (inactive)
COC(=O)c1cc(NS(=O)(=O)c2ccc3c(c2)OCCO3)ccc1Cl	65% (inactive)
O=C(O)Cc1ccc(NC2(c3ccccc3)C(=O)c3ccccc3C2=O)cc1	73% (inactive)
CCCCOc1ccc(CN2C(=O)C(=O)c3cc(C)ccc32)cc1OC	122% (inactive)
O=C(CN1C(=O)COc2ccc(S(=O)(=O)N3CCCCCC3)cc21)Nc1cccc(Cl)c1	60% (inactive)
Cc1ccc2c(=O)cc(C(=O)Nc3cccc(Cl)c3C)oc2c1C	54% (inactive)
COc1cccc(NC(=O)c2oc3ccccc3c2NC(=O)c2ccccc2C)c1	43% (active)
N#Cc1c(-c2cccs2)cc(-c2cccs2)nc1SCc1cccnc1	65% (inactive)
COc1ccccc1N1CCN(C(=O)CSc2nc3ccccc3nc2Cc2ccc(F)cc2)CC1	95% (inactive)
COc1ccc(CNC(=O)C2CCN(c3nc4ccccc4[nH]3)CC2)cc1OC	55% (inactive)
COC(=O)Cn1c(C(O)c2ccccc2)nc2ccccc21 (configuration not stated)	71% (inactive)
Cc1nonc1OCCn1nnc(N)n1	95% (inactive)
Cc1ccc(OC(=O)c2ccc3snnc3c2)cc1	115% (inactive)
CCOc1cccc(-c2nc3ccccc3c(=O)o2)c1	35% (active)
COc1cc(C2c3c(-c4cc(C)ccc4O)n[nH]c3C(=O)N2Cc2ccco2)cc(OC)c1OC (configuration not stated)	66% (inactive)
CCCCCNC(=O)C1CCC(Cn2c(=O)c3sccc3n(CC)c2=O)CC1 (configuration not stated)	49% (inactive)
CCOC(=O)c1c(C)[nH]c(C)c1S(=O)(=O)N(C)CC(=O)Nc1cccc(Cl)c1C	73% (inactive)
COc1ccc(S(=O)(=O)CCc2nc3ccccc3n2CC(=O)O)cc1	113% (inactive)
CC1(C)CC(=O)c2cc(C(=O)NC(C)(C)C)c(=O)n(-c3ccccc3)c2C1	39% (active)
